Compounds with a hit are over-represented: about 4.1% of the library has one in this group of screens.
DAX1 inh-1 = DAX1 (NR0B1) inhibitors on StAR promoter, primary screen, cell-based, luminescence, SF-1 (NR5A1), full-length DAX-1 | HEK293T StAR-luciferase reporter, SF-1/DAX-1 repression relief | AID 652010, 2013 | 370,000 compounds, 1.1% hits | inhibition, % at 6.8 µM;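 active = inhibition above the mean over all tested compounds plus 3 SD, cut at about 3.6% in these data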;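 also: 0% = DAX-1 cells with DMSO and 100% = cells lacking DAX-1 with DMSO; higher inhibition means more luminescence from relief of DAX-1 repression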
hcDAF12 agonist = H. contortus DAF-12 nuclear receptor activators, primary screen, cell-based, luminescence, HEK293, lit1-tk-luc reporter; HEK293 hcDAF-12 lit1-tk-luc reporter; 0% DMSO, 100% Δ7-dafachronic acid; activation, % at 6.8 µM; 370,000 compounds, 1.4% hits;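 active = activation above the mean of all tested compounds plus 3 SD, cut at about 5.5% in these data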;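 also: 100% = response to 3 µM Δ7-dafachronic acid high control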
DAX1 inh-2 = DAX1 (NR0B1) inhibitors, primary screen, cell-based, HEK293, Gal4-DAX1, luciferase luminescence; HEK293 Gal4-DAX1 luciferase reporter; inhibition, % at 6.75 µM; 340,000 compounds, 0.99% hits; Nuclear receptor subfamily 0 group B member 1 (Homo sapiens), P51843;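 active = inhibition above the mean over all tested compounds plus 3 SD, cut at about 4.2% in these data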;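 also: 0% = DAX1-transfected cells with DMSO and 100% = empty-vector control cells with DMSO; inhibition shows as a rise in luminescence from relieved DAX1 repression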
Target sequence (P51843 207-470 limits assumed): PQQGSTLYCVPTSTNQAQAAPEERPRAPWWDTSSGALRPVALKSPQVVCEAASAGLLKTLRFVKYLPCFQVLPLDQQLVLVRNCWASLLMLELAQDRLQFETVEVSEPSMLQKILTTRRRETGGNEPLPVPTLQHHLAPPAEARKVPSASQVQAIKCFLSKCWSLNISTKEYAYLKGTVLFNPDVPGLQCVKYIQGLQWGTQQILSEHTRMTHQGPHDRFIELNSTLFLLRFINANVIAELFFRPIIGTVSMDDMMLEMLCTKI
hgDAF12 agonist = H. glycines DAF-12 receptor agonists, primary screen, cell-based, luminescence, HEK293, GAL4 fusion, UAS-luciferase; activation, % at 6.8 µM; Nuclear hormone receptor DAF-12 (Heterodera glycines), GAL4 fusion; HEK293 GAL4-hgDAF12 UAS-luciferase reporter, agonist luminescence; normalized to butyrate control; 370,000 compounds, 1.8% hits; AID 687014, 2013;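 active = activation above a cutoff set at the mean of all screened compounds plus 3 SD, cut at about 10% in these data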;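 also: 0% = DMSO wells and 100% = sodium butyrate wells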
ssDAF12 agonist = S. stercoralis DAF-12 nuclear receptor activators, primary screen, cell-based, luminescence, HEK293, GRIP1 co-expression, lit1-tk-luc. Nuclear hormone receptor DAF-12 (Strongyloides stercoralis). HEK293 ssDAF-12/GRIP1 lit1-tk-luc reporter; % of 3 µM dafachronic acid response. activation, % at 6.8 µM. 370,000 compounds, 1% hits;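 active = activation above the mean over all tested compounds plus 3 SD, cut at about 0.9% in these data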;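 also: 0% = DMSO-only wells and 100% = 3 µM delta7-dafachronic acid wells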
Starred values were filed as active, the others as inactive; . = no result shown.

SMILES | DAX1 inh-1 | hcDAF12 agonist | DAX1 inh-2 | hgDAF12 agonist | ssDAF12 agonist
COc1cc(/C=C/c2ccc3cccc(O)c3n2)cc(OC)c1OC | -1.2 | -4.7 | -3.4 | -9.3 | -1.9
NC(=O)c1ccsc1NC(=O)CSc1nnc(Nc2ccccc2)s1 | -1.4 | -0.6 | 0.0 | -5.3 | -1.2
O=C(N/N=C/c1c[nH]c2ccccc12)c1cc(Cl)ccc1O | 0.5 | 3.2 | 1.5 | 5.3 | 1.6*
Cc1nnc(NC(=O)C2=COCCO2)s1 | 2.3 | 0.9 | -0.3 | 2.3 | -0.9
O=Nc1c(-c2ccccc2)cc2ccccn12 | -0.5 | -1.5 | 6.6* | 3.3 | -1.4
Cc1cccc(NC(=O)c2cnc3sccn3c2=O)c1C | 3.9* | 1.9 | . | 12.3* | -0.1
O=C([C@H]1O[C@@H](n2ccc(=O)[nH]c2=O)[C@H](O)[C@@H]1O)N1CCN(Cc2ccccn2)CC1 | -0.4 | -0.5 | . | 2.3 | -0.9
CCCC1CCC2(CC1)CCC2OC(=S)Nc1cccc(C(F)(F)F)c1 (stereo not drawn) | . | -0.1 | . | -3.2 | -1.7
NC(c1csc(NC(=O)c2cccc(OC(F)(F)F)c2)n1)c1ccccc1Cl (stereo not drawn) | -0.1 | -1.3 | . | 5.3 | -1.9
Cc1cc(C(=O)COC(=O)c2nccnc2N)c(C)n1C | 2.1 | 3.4 | 0.8 | 8.0 | -1.2
CC(C)CC(=O)Nc1ccc([N+](=O)[O-])cc1Cl | 0.7 | -0.9 | 4.3* | 0.6 | -0.9
COc1cccc(/C=N/NC(=S)Nc2cccnc2)c1 | 1.0 | -0.7 | -1.2 | 1.2 | -1.6
COc1ccc(NC(=O)c2ccc(NC(=O)c3cccs3)cc2)cc1 | 0.8 | -2.3 | 0.1 | 0.3 | -1.1
CCn1c(C)csc1=NC(=O)c1ccccc1O | 1.1 | 6.3* | -0.5 | 9.9 | 0.0
COc1ccc(NC(=O)c2sc(SCc3ccccc3)nc2N)cc1 | 0.3 | -1.0 | 0.2 | -0.2 | -0.6
Cc1ccc(Cc2c(C(C)(C)C)nc3cc(C)c(Br)c(C)n23)cc1 | -1.3 | 3.9 | . | 2.5 | 1.2*
c1ccc(Sc2ccncc2)cc1 | -0.4 | 1.4 | 5.7* | -0.5 | -0.7
Cc1ccc(-c2nnc(/C=C/c3ccccc3)o2)cc1 | 2.0 | 2.6 | 0.3 | 10.8* | -1.0
CN(C)c1ccc(NC(=O)c2ccc3c(c2)nnn3C)cc1 | 0.2 | 1.4 | 1.5 | 2.9 | -1.8
CCCCCCCCN1CCS(=O)(=O)N(Cc2ccc(C(F)(F)F)cc2)C(C(=O)OC)C1 (stereo not drawn) | -0.8 | -2.0 | . | -0.7 | -1.4
CSc1nsc(N/N=C/c2ccc3c(c2)OCO3)c1C#N | 2.0 | 2.8 | 1.8 | 12.3* | -0.1
Cc1ccc2nc(C3CCCCC3)c(CC(C)(C)C)n2c1 | 0.0 | 0.4 | . | -1.3 | -0.4
CCN(C(=O)CSc1nnc(C2CC2)n1-c1ccccc1)C1CCS(=O)(=O)C1 (stereo not drawn) | -1.7 | 0.5 | 0.3 | -1.6 | -1.3
CC(=O)c1sc(N/N=C\c2ccccc2O)nc1C | 1.1 | 5.1 | 2.0 | 25.5* | 0.1
COCc1ccc(C(=O)N(C)CC2CCCN(CCc3ccc(OC)cc3)C2)o1 (stereo not drawn) | 4.5* | 1.6 | 0.3 | 9.7 | 0.2
O=C(/C=C/c1ccc([N+](=O)[O-])cc1)N1CCN(c2ccccc2F)CC1 | 0.7 | 0.1 | 5.2* | 3.0 | -1.2
O=C(CNS(=O)(=O)c1cccc2ccccc12)N1CCN(c2ncccn2)CC1 | 0.1 | -2.4 | . | -0.2 | -1.0
COc1ccc(C2NCCc3c2[nH]c2ccccc32)cc1CSc1nc2ccccc2s1 (stereo not drawn) | 0.6 | 5.7* | -0.1 | 2.0 | 0.5

Screening results (PubChem)
